Bioassay records from PubChem BioAssay.
FUS yeast rescue – qHTS for Suppressors of FUS Proteinopathy: Primary screen using FUS-linked yeast assay | S. cerevisiae FUS-expressing, growth rescue, OD600, 24 h | 390,000 tested, 0.24% active | AID 1347120, 2019 | Potency, µM (series often up to 76.6 µM), usual class: activators;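 note: plate controls were DMSO vehicle for no effect and reference control for full effect; nearly all actives have a fitted effect of over 55% in size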
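FUS-expressing yeast, raffinose-pregrown, induced in 2% galactose minimal medium at OD 0.005; compounds in a dilution series, 24hr at 30C. Growth restoration read as absorbance at 600 nm. CP55940 positive control, DMSO negative.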
aSyn yeast inh – qHTS of alpha-syn Inhibitors; Yeast expressing alpha-synuclein, growth rescue, BacTiter-Glo, 24 h; Potency, µM (titrated, usually from 46.1 µM), for the others: at the top dose growth rescue (activation), actives largely listed as activators; 370,000 tested, 0.14% active; note: % of control where 0% means no effect; nearly all actives have a fitted effect of over 65% in size
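Galactose-induced alpha-syn yeast (OD600=0.02, raffinose-pregrown) + pinned cpd, 24 hr, 30 deg C; growth by BacTiter-Glo luminescence. Growth restoration scores as activation.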
Abeta yeast res – qHTS for compounds that reverse cellular toxicity of Amyloid beta (A-beta) peptide in yeast: Primary Screen | yeast expressing A-beta42, growth rescue, OD600, 48 h; response scale: 0% DMSO, 100% iron-clioquinol control | AID 1347071, 2019 | Potency, µM (top dose mostly 46.1 µM), most hits filed as activators | 410,000 tested, 0.063% active; note: nearly all actives have a fitted effect of over 55% in size
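Growth rescue measured by 600 nm absorbance after 48 h yeast culture at 30 C with compound. Values normalized between DMSO and an equimolar ferric chloride plus clioquinol control.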
TDP43 rescue – qHTS of TDP-43 Inhibitors; TDP-43 expressing yeast growth rescue, BacTiter-Glo, 24 h; Potency, µM (series often up to 46.1 µM), without a hit: at the highest dose growth rescue (activation), most hits filed as activators; 410,000 tested, 1.8% active; AID 652104, 2013; note: % of control where 0% means no effect; nearly all actives have a fitted effect of over 50% in size
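Yeast expressing TDP-43 (pregrown in raffinose, seeded at OD600=0.02 in galactose medium) exposed to compounds 24 hr at 30 deg C. Growth read by BacTiter-Glo luminescence; rescue of toxicity appears as increased signal.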
Mito fusion act – qHTS Assay for Small Molecule Inhibitors of Mitochondrial Division or Activators of Mitochondrial Fusion; S. cerevisiae fusion-defective mutant growth rescue, CellTiterGlo 48 h; Potency, µM (top dose mostly 46.1 µM), inactives show at the highest dose growth rescue (activation), hits mostly activators; 320,000 tested, 0.23% active; AID 485298, 2010; note: % of control where 0% means no effect; nearly all actives have a fitted effect of over 45% in size
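Read-out: ATP-based luminescence (CellTiterGlo, 10 min ambient) reporting growth of fusion-defective ts yeast after 48 hours at 37C on glycerol/ethanol YPEG medium in the presence of compound.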
Starred values were filed as active, the others as inactive; [ ] = remark or other dose. An excerpt weighted towards active compounds, which were near 2.2% of everything screened. Calls come from the whole dose curve; as a rule, active = well fitted curve in the direction sought with a large enough effect; inconclusive = small, poorly fitted or top-dose-only effect, or another doubt; inactive = no such curve, though single readings can be large; an effect the other way counts as inactive or inconclusive. Potency is the fitted concentration of half-maximal effect.

For Cc1ccc(-c2ccnc3cc(C)nn23)cc1 the results were FUS yeast rescue inactive, aSyn yeast inh 7.7%, Abeta yeast res inactive, TDP43 rescue 20µM* and Mito fusion act -25.5%.
`CCOC(=O)CN1C(=O)S/C(=C/c2ccc(C)o2)C1=O` gave FUS yeast rescue inactive, aSyn yeast inh 3.6%, Abeta yeast res inactive, TDP43 rescue 12.6µM* and Mito fusion act -0.2%.
For CC1CCc2c(C(=O)Nc3ccc(N4CCOCC4)cc3)csc2C1 (stereo not drawn) the results were FUS yeast rescue inactive, aSyn yeast inh 6.5%, Abeta yeast res inactive, TDP43 rescue 7.08µM* and Mito fusion act -3.7%.
`COc1ccc(S(=O)(=O)Cc2ccc(C(=O)N3CCN(c4cccc(C)c4C)CC3)o2)cc1` gave FUS yeast rescue inactive, aSyn yeast inh 1.2%, Abeta yeast res inactive, TDP43 rescue 25.1µM* and Mito fusion act inconclusive.
`Cc1cc(C(=O)CSc2nc3ccccc3o2)c(C)n1C1CC1` gave FUS yeast rescue inactive, aSyn yeast inh 7.9%, Abeta yeast res inactive, TDP43 rescue 22.4µM* and Mito fusion act 25.4%.
For COc1ccc2ccccc2c1C(=O)/C=C\c1ccoc1 the results were FUS yeast rescue inactive, aSyn yeast inh inconclusive, Abeta yeast res inactive, TDP43 rescue 11.2µM* and Mito fusion act 10µM*.
Screening Cc1ccc(Cl)cc1N1CCN(C(=O)c2cnn(C(C)(C)C)c2C2CCN(C(=O)OC(C)(C)C)CC2)CC1 returned FUS yeast rescue inactive, Abeta yeast res inactive and TDP43 rescue 5.3%.
Screening COc1ccc(-c2cc(=O)oc3c(C)c(OC(C)C(C)=O)ccc23)cc1 (stereo not drawn) returned FUS yeast rescue inactive, aSyn yeast inh -12.3%, Abeta yeast res inactive, TDP43 rescue 20.7% and Mito fusion act 22.4µM*.
COc1ccc(-c2noc(CN(C(=O)C(C)Oc3ccc(C)cc3)C(C)C)n2)cc1 (stereo not drawn) was read as FUS yeast rescue inactive, Abeta yeast res inactive and TDP43 rescue 35.5µM*.
COc1ccc(C2Nc3cccc(O)c3C(=O)N2Cc2ccccc2)cc1COc1ccc(NC(C)=O)cc1 (stereo not drawn) was read as FUS yeast rescue 11.2µM* and Abeta yeast res inactive.
`Cn1c(C(=O)O)cc2cc(Oc3ccccc3)ccc21` gave FUS yeast rescue inactive, aSyn yeast inh -19.0%, Abeta yeast res inactive, TDP43 rescue 22.4µM* and Mito fusion act 7.5%.
Screening COc1cc(C(=O)Nc2ccc(-c3nc4cc(C)c(C)cc4o3)cc2)cc(OC)c1OC returned FUS yeast rescue inactive, Abeta yeast res inactive and TDP43 rescue inconclusive.
Screening Cc1nc2ccn(Cc3ccco3)c(=O)c2cc1C(=O)NCc1ccccc1F returned FUS yeast rescue inactive, Abeta yeast res inactive and TDP43 rescue 0.9%.
For Brc1ccc(-c2nc3ccc(Br)cn3c2Cc2ccccc2)cc1 the results were FUS yeast rescue inactive, aSyn yeast inh 5.9%, Abeta yeast res inactive and TDP43 rescue 21.6%.
Cc1nn(Cc2ccc(F)cc2)c(C)c1NC(=O)c1cnn2c1NC(c1ccccc1)CC2C(F)(F)F (stereo not drawn) was read as FUS yeast rescue inconclusive, aSyn yeast inh 0.5%, Abeta yeast res inactive, TDP43 rescue 3.1% and Mito fusion act -2.8%.
For Cc1ccccc1NC(=O)c1ccccc1-c1ccccc1 the results were FUS yeast rescue inactive, aSyn yeast inh -4.3%, Abeta yeast res inactive, TDP43 rescue -11.3% and Mito fusion act 3.5%.
Cc1ccc(C(=O)Oc2oc(-c3ccco3)nc2C=Nc2ccc(Cl)cc2)cc1 was read as aSyn yeast inh 2.3%, Abeta yeast res inactive, TDP43 rescue 6.31µM* and Mito fusion act 2.1%.
`CCOC(=O)Cc1csc(NC(=O)COc2ccc(C)c(C)c2)n1` gave FUS yeast rescue inactive, aSyn yeast inh -8.9%, Abeta yeast res inconclusive, TDP43 rescue inconclusive and Mito fusion act -3.2%.
For CCOC(=O)c1noc2nc(C)n(CC(=O)Nc3ccc(Br)cc3C)c(=O)c12 the results were FUS yeast rescue inactive, Abeta yeast res inactive and TDP43 rescue 26.9%.
For O=c1c2ccccc2oc2cc(Br)ccc12 the results were FUS yeast rescue inactive, aSyn yeast inh inconclusive, Abeta yeast res inactive and TDP43 rescue 9.5%.
Screening Cc1c(-c2ccc(Cl)cc2)c(=O)oc2ccc(OC(=O)N3CCOCC3)cc12 returned FUS yeast rescue inconclusive, Abeta yeast res inactive and TDP43 rescue inconclusive.
Screening Cc1cnc(-c2nc3ccccc3n2C(C(=O)Nc2c(C)cccc2C)C2CC2)cn1 (stereo not drawn) returned FUS yeast rescue inactive, aSyn yeast inh 0.0%, Abeta yeast res inactive and TDP43 rescue 23.3%.
For Cc1ccc(S(=O)(=O)NCC(Nc2cccc(Cl)c2)c2ccccc2)cc1 (stereo not drawn) the results were FUS yeast rescue inactive, Abeta yeast res inactive and TDP43 rescue 7.2%.
For COc1ccc(N2CCN(Cc3nnc(-c4cccc(Br)c4)o3)CC2)cc1 the results were FUS yeast rescue inactive, Abeta yeast res inactive and TDP43 rescue 23.8%.
Cc1ccc(NC(=O)CSc2nc(N)c3cc4c(nc3n2)CCCC4)cc1 was read as aSyn yeast inh 2.0%, Abeta yeast res inactive, TDP43 rescue 11.1% and Mito fusion act -5.6%.
For O=C1NC(Cc2ccccc2)C(=O)N1Cc1ccccc1 (stereo not drawn) the results were FUS yeast rescue inactive, aSyn yeast inh -4.0%, Abeta yeast res inactive and TDP43 rescue 9.4%.
`O=C(c1cc2c(=O)oc3ccccc3c2s1)N1CCN(c2cccc(Cl)c2)CC1` gave FUS yeast rescue inactive, Abeta yeast res inactive and TDP43 rescue -23.2%.
CCc1ccc(CN(Cc2cn[nH]c2-c2ccc(OC)cc2)C(=O)Nc2ccc(C)c(F)c2)cc1 was read as FUS yeast rescue inconclusive, Abeta yeast res inactive and TDP43 rescue 23.7%.
`CC(=O)c1c(C)[nH]c(C(=O)OCc2c(F)cccc2Cl)c1C` gave FUS yeast rescue inactive, aSyn yeast inh -1.2%, Abeta yeast res inactive, TDP43 rescue 9.5%[9.22 µM] and Mito fusion act -1.8%.
O=C(c1ccc(F)cc1)N1CCC(c2nc3ccccc3o2)CC1 was read as FUS yeast rescue inactive, Abeta yeast res inactive and TDP43 rescue 28.9%.
Screening CC1(C(=O)Nc2ccc3c(c2)OCCO3)CCN1C(=O)C1(c2ccccc2)CC1 (stereo not drawn) returned FUS yeast rescue inactive, aSyn yeast inh 4.4%, Abeta yeast res inactive and TDP43 rescue 12.6µM*.
CCOC(=O)Cn1cc(C(=O)c2cccs2)c2ccccc21 was read as FUS yeast rescue inactive, aSyn yeast inh -0.5%, Abeta yeast res inactive, TDP43 rescue 17.8µM* and Mito fusion act 7.3%.
